According to PubChem BioAssay AID1645882 (National Center for Advancing Translational Sciences (NCATS), 2021):
Values joined by “and” are separate entries in the source; they are usually repeats but may differ in a detail not shown here. Equal entries are not always repeated. Screen size: about 16,000 compounds; about 120 (0.75%) were called active. Roughly 4% stayed inconclusive and do not appear here. Calls come from the whole dose curve; as a rule, active = well fitted inhibition curve with a large enough effect; inconclusive = small, poorly fitted or top-dose-only effect; inactive = no such curve, though single readings can be large or run the other way. Shown is part of a subset that was picked to be rich in actives. Some structures have more than one record in an assay (separate samples or runs), and their calls can disagree. *1 amine or outer side, *2 acyl side, *3 side chain or, on linkers, in order; H or OH if unused. Where a SMILES comes first, the peptide text is derived from it. Bridges are numbered along the chain shown (N, C = ends). [ ]: non-standard residue; d: D form. The star is where a group is joined. X6 = NC1=N[C@@H](O)C[C@H]([C@H](N[*:1])C(=O)[*:2])N1; ΔAla(3-NHCONH2) = NC(=O)NC=C(N)C(=O)O; β3hOrn = NCCC[C@H](N)CC(=O)*; Dap = NC[C@H](N)C(=O)O

Target: Rap guanine nucleotide exchange factor 3 (Homo sapiens) (UniProt O95398)
Sequence (O95398 whole entry, looked up): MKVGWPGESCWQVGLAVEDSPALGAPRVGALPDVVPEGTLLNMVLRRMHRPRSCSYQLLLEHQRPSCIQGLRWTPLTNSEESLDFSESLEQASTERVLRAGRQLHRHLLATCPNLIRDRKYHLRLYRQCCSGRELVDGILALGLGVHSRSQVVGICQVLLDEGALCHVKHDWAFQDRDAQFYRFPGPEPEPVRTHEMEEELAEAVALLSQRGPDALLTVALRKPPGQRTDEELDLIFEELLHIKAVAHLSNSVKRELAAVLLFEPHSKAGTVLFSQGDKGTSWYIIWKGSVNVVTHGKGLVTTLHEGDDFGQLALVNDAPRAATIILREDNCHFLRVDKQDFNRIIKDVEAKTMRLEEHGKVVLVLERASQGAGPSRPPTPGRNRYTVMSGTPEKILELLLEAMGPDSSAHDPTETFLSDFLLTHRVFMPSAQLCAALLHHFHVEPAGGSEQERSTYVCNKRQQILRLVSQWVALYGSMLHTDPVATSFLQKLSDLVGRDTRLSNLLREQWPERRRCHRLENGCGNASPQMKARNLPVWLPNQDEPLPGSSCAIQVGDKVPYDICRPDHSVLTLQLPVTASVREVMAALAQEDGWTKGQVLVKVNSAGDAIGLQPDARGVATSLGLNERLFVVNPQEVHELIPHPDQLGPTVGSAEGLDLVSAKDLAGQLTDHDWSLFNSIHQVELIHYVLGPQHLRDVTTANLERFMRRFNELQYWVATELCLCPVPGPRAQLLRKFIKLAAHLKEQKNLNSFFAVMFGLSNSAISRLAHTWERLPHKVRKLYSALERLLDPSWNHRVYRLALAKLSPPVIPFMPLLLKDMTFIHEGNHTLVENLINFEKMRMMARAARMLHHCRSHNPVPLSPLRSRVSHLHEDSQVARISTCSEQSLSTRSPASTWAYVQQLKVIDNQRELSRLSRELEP
Test: Validation qHTS for antagonist of cAMP-regulated guanine nucleotide exchange factor 3 (EPAC1); note: nearly all actives have a fitted effect of over 75% in size
Conditions: EPAC1 Rap1B-BODIPY-GDP exchange, fluorescence; series mostly up to 150 µM
Excerpt: Assay Provider (PI): Xiaodong Cheng Ph.D.
The University of Texas Medical Branch, […], TX
In multi-cellular eukaryotic organisms, the effects of cAMP are transduced by two ubiquitously-expressed intracellular cAMP receptors, the classic protein kinase A/cAMP-dependent protein kinase (PKA/cAPK) and the more recently discovered exchange protein directly activated by cAMP/cAMP-regulated guanine nucleotide exchange factor (EPAC/cAMP-GEF). Both PKA and EPAC are ubiquitously expressed in all tissues, and an increase in intracellular cAMP levels will lead to the activation of both PKA and EPAC. Therefore, careful dissections of the individual role and relative contribution of EPAC and PKA within the overall cAMP signaling in various model systems are critical for further elucidating the mechanism of cAMP signaling. To date no EPAC-specific antagonists and agonist, as well as isoform-specific agonists have been reported, and developing EPAC-specific pharmacological probes to determine the physiological functions that EPAC play in the overall cAMP-mediated signaling remains a major challenge within the research field. Furthermore, identified regulators of EPAC may lead to new mechanism-based therapeutic strategies specifically targeting the EPAC / cAMP-signaling components as EPAC has been implicated to play important roles in major human pathological conditions such as diabetes, heart disease, and cancer.
This qHTS will be used to screen the Molecular Libraries Small Molecule Repository (MLSMR) as a concentration-titration series using the NCGC unique quantitative screening (qHTS) platform to find activators for EPAC1. In addition, this assay will also be used as a counterscreen for the EPAC2 qHTS. This fluorescent based assay is developed and validated for EPAC1 that measures exchange using EPAC effector Rap1 complex with BODIPY-GDP, a GDP analog with a tethered fluorophores. Activators are identified by monitoring the change in fluorescence signal as the exchanged free BODIPY-GDP has a reduced fluorescence compared to Rap1-bound BODIPY-GDP. Increase in signal (activation) is the desired outcome for the EPAC1 agonist while no activity in this assay is desired for the EPAC2 agonist counterscreen.
[1] de Rooij, J., Zwartkruis, F. J., Verheijen, M. H., Cool, R. H., Nijman, S. M., Wittinghofer, A., and Bos, J.L. (1998) Nature 396, 474-477.
Briefly, three uL of reagents (100 nM EPAC1, 250 nM RAP1B-BODIPY-GDP, 50 uM GDP) were dispensed into a 1536-well Greiner black solid-bottom medium binding assay plate. Controls and test compounds (23 nL) were transferred to the plate via a Kalypsys pin tool equipped with a 1536-pin array. The plates were centrifuged at 1,000 rpm for 15 seconds followed by 5 minute incubation at room temperature. The assay plates were read at 5 minute intervals for 30 minutes in the ViewLux plate reader using 480nm excitation and 540nm emission filters. The results were normalized to the […] positive control ATA and DMSO.
Potency is the fitted concentration of half-maximal effect.

Potency, 56.2 µM (active) and inactive:
Oc1c(Cl)cc(Cl)c(Cl)c1Cc1c(O)c(Cl)cc(Cl)c1Cl

Potency, active:
CCCCCCCCCCCCCCCC[N+](C)(C)Cc1ccccc1 112 µM
Nc1ncnc2c1nc(Br)n2C1OC2COP(=O)(O)O[C@@H]2C1O (stereo partly drawn) 0.708 µM
Cc1cc(-c2ccc(N=Nc3ccc4c(S(=O)(=O)O)cc(S(=O)(=O)O)c(N)c4c3O)c(C)c2)ccc1N=Nc1ccc2c(S(=O)(=O)O)cc(S(=O)(=O)O)c(N)c2c1O 20 µM and 50.1 µM and 31.6 µM
Cc1cc(C)cc(C(=O)N(C)[C@H](Cc2ccc(-c3ccccc3)cc2)C(=O)N[C@@H](Cc2c[nH]c3ccccc23)C(=O)O)c1 112 µM
CCCCCCCCCCCCCCCCC(C(=O)O)C(O)(CC(=O)O)C(=O)O (stereo not drawn) 35.5 µM
O=c1c(O)cc(C2Oc3cc(O)cc(O)c3CC2O)cc2c(C3Oc4cc(O)cc(O)c4CC3O)cc(O)c(O)c12 (stereo not drawn) 39.8 µM
CC(C)c1ccc2c(c1)c(SC(C)(C)C)c(CC(C)(C)C(=O)O)n2Cc1ccc(Cl)cc1 28.2 µM
CC(C)(O)c1ccccc1CC[C@@H](SCC1(CC(=O)O)CC1)c1cccc(/C=C/c2ccc3ccc(Cl)cc3n2)c1 79.4 µM
O=C(OC[C@H]1O[C@@H](OC(=O)c2cc(O)c(O)c(OC(=O)c3cc(O)c(O)c(O)c3)c2)[C@H](OC(=O)c2cc(O)c(O)c(OC(=O)c3cc(O)c(O)c(O)c3)c2)[C@@H](OC(=O)c2cc(O)c(O)c(OC(=O)c3cc(O)c(O)c(O)c3)c2)[C@@H]1OC(=O)c1cc(O)c(O)c(OC(=O)c2cc(O)c(O)c(O)c2)c1)c1cc(O)c(O)c(OC(=O)c2cc(O)c(O)c(O)c2)c1 11.2 µM
Nc1cc(N)cc(N)c1 44.7 µM
O=C(O)c1cc2ccccc2c(Cc2c(O)c(C(=O)O)cc3ccccc23)c1O 50.1 µM
O=C(Nc1ccc(S(=O)(=O)N2CCOCC2)cc1)c1cc(Cl)ccc1NS(=O)(=O)c1ccc(Cl)s1 112 µM
O=C(OC1Cc2c(O)cc(O)cc2OC1c1cc(O)c(O)c(O)c1-c1c(C2Oc3cc(O)cc(O)c3CC2OC(=O)c2cc(O)c(O)c(O)c2)cc(O)c(O)c1O)c1cc(O)c(O)c(O)c1 (stereo not drawn) 63.1 µM
CCCC(=O)c1cc(O)c(O)cc1O 63.1 µM
Nc1c(S(=O)(=O)O)cc(Nc2ccc(Nc3nc(Cl)nc(Nc4ccc(S(=O)(=O)O)cc4)n3)c(S(=O)(=O)O)c2)c2c1C(=O)c1ccccc1C2=O 22.4 µM
COc1ccc(C(=O)CC(=O)c2ccc(C(C)(C)C)cc2)cc1 79.4 µM

Potency, inactive and 112 µM (active):
CN1CCN(CCCN2c3ccccc3Sc3ccc(Cl)cc32)CC1

Potency, inactive:
Cc1cc(-c2ccnc(-n3ncc(C(=O)NCCc4cccnc4)c3C)n2)c(C)s1
CC(C)=CCC1=C(O)c2ccccc2C(=O)C1=O
N[C@H](C(=O)O)c1cc(O)cc(O)c1
CCCCCCCCCCCCCC[N+](C)(C)C
CCc1cccc2c(C(O)c3c[nH]c4ccccc34)c[nH]c12 (stereo not drawn)
COc1ccc(CN2CCC(n3cc(C(=O)N4CCCC4)nn3)CC2)c(OC)c1C
N#C/C(=C\c1ccc(O)c(O)c1)C(=O)NCc1ccccc1
C=C1c2cccc(O)c2C(O)=C2C(=O)[C@]3(O)C(O)=C(C(N)=O)C(=O)C(N(C)C)C3C(O)C12 (stereo partly drawn)
CCC1CN(CCNC(=O)c2cc(C(C)C)nn2C)Cc2cc(OC)ccc2O1 (stereo not drawn)
CC(C)C[C@@H](CO)N1CCN(Cc2ccccc2)CCC1=O
COC(=O)[C@@H]1[C@@H]2C[C@H]3c4[nH]c5ccccc5c4CCN3C[C@@H]2CC[C@@H]1O
Cc1c(C)c2c(c(C)c1O)CC[C@@](C)(CCC[C@H](C)CCC[C@H](C)CCCC(C)C)O2
OCC1OC(n2cnc3c(=S)nc[nH]c32)C(O)C1O (stereo not drawn)
Cc1cc(O)c(C=O)c(O)c1C(=O)O
Cc1c(C(=O)N(C)C(C)C)sc2ncnc(NCCCN3CCOCC3)c12
O=C(c1nc2ncccn2n1)N1CCOc2ccc(C(O)C(c3ccccc3)c3ccccc3)cc2C1 (stereo not drawn)
CC#CCC(C)[C@H](O)/C=C/[C@@H]1[C@H]2c3cccc(CCCC(=O)O)c3O[C@H]2C[C@H]1O (stereo partly drawn)
Oc1cc(O)c2c(c1)O[C@H](c1ccc(O)c(O)c1)[C@@H](O)C2
O=c1cc(-c2ccc(O)cc2)oc2cc(O)cc(O)c12
C[N+](C)(CCCCCC[N+](C)(C)CCCN1C(=O)c2ccccc2C1=O)CCCN1C(=O)c2ccccc2C1=O
C(=C\c1ccncc1)/c1ccccc1
CCOc1nc2cccc(C(=O)O)c2n1Cc1ccc(-c2ccccc2-c2nn[nH]n2)cc1
COc1ccc(SC[C@H](C)CN2CC[C@H](C(C)(C)C)CCC2=O)cc1
NC(C(=O)O)c1cc(O)cc(O)c1 (stereo not drawn)
Cc1ccc(C(=O)N(Cc2cc3cc4c(cc3nc2N2CCOCC2)CCC4)CC2CCCO2)cc1 (stereo not drawn)
Cn1cccc1C(=O)N1CCC[C@@]2(CCN(c3ncccn3)C2)C1
COc1ccccc1CCn1c(=O)cnc2cncnc21
O=C(O)c1cc(-c2ccccc2)nc2ccccc12
CCc1ccc(CCOc2ccc(CC3SC(=O)NC3=O)cc2)nc1 (stereo not drawn)
CC(=O)Oc1cc(OC(C)=O)c2c(c1)OC(c1ccc(OC(C)=O)c(OC(C)=O)c1)C(OC(C)=O)C2 (stereo not drawn)
COc1cc(OC)c(/C=C/c2ccc3ccccc3n2)c(OC)c1
O=c1c(-c2ccccc2)nc2cnc(Oc3cccc(Cl)c3)nc2n1C[C@H]1CCCO1
Oc1ccc(C2Oc3cc(O)cc(O)c3CC2O)cc1 (stereo not drawn)
CCCc1c(OCCCCc2nn[nH]n2)ccc(C(C)=O)c1O
COC(=O)C[C@](O)(CCCC(C)(C)O)C(=O)O[C@@H]1C(OC)=CC23CCCN2CCc2cc4c(cc2[C@H]13)OCO4 (stereo partly drawn)
CCC(C(=O)NC(N)=O)c1ccccc1 (stereo not drawn)
O=C(O)c1c2ccccc2cc2ccccc12
Oc1ccc2c(c1)OC(c1ccc(O)c(O)c1)C(O)C2 (stereo not drawn)
OCCN1CCN(CCCN2c3ccccc3Sc3ccc(Cl)cc32)CC1
CC(N)C(=O)OC(C)(C)Cc1ccc(Cl)cc1 (stereo not drawn)
CC(C)c1ccc(CN2CCC3(CCC(CNC(=O)c4ccn(C)n4)O3)CC2)cc1 (stereo not drawn)
O=c1c(O)c(-c2ccc(O)cc2)oc2cc(O)cc(O)c12
NCCC[C@H](N)CC(=O)N[C@H]1CNC(=O)[C@H]([C@H]2C[C@H](O)N=C(N)N2)NC(=O)C(=CNC(N)=O)NC(=O)[C@H](CO)NC(=O)[C@H](CO)NC1=O (β3hOrn-[Dap]SS[ΔAla(3-NHCONH2)][X6]; lactam 1-C)
O=C(NCc1cccnc1)[C@@H]1CC=C[C@@H]2CCN(Cc3ccc(Cl)c(Cl)c3)C(=O)[C@@H]21
CC(=O)OC1CCC2(C)C3=C(CCC2C1(C)C)[C@@]1(C)CCC(C(C)CCC=C(C)C)[C@@]1(C)CC3 (stereo partly drawn)
CCCCCCCCCCCCCCCCSCC(COC)COP(=O)([O-])OCC[N+](C)(C)C (stereo not drawn)
Oc1c(Cl)cc(Cl)c2cccnc12
O=C1c2c(O)cccc2[C@@H]([C@@H]2O[C@H](CO)[C@@H](O)[C@H](O)[C@H]2O)c2cc(CO)cc(O)c21
C=C1c2c(Cl)ccc(O)c2C(O)=C2C(=O)[C@]3(O)C(O)=C(C(N)=O)C(=O)C(N(C)C)C3C(O)C12 (stereo partly drawn)
CCN1CCCC1CNC(=O)c1cnn(-c2ncc3c(n2)-c2ccc(OC)cc2CC3)c1C1CC1 (stereo not drawn)
O=C(c1cccnc1)C1CCCN(Cc2ccc3c(c2)CN(C(=O)c2cccc(Cl)c2)CCO3)C1 (stereo not drawn)
O=S1(=O)CCO[C@H]2CCCC[C@@H]2N1Cc1ccccc1Br
O=C(/C=C/c1ccc(O)c(O)c1)OCCc1ccccc1
CCCc1nc(C(C)(C)O)c(C(=O)OCc2oc(=O)oc2C)n1Cc1ccc(-c2ccccc2-c2nn[nH]n2)cc1
Cc1cccc(C(=O)NCc2nc(-c3cccc(NC(=O)C4CCCN(C)C4)c3)oc2C)n1 (stereo not drawn)
Cc1ccc2c(Cl)cc(Cl)c(O)c2n1
Cc1ccc(C(=O)Nc2cccc(-c3nc(CNC(=O)c4ccc(F)cc4Cl)c(C)o3)c2)s1
CCCN1CCC(=O)N([C@H](CO)Cc2ccccc2)CC1
C[C@@H]1[C@H](c2ccccc2)OCCS(=O)(=O)N1Cc1ccccc1Br
O=C(Nc1ccc([N+](=O)[O-])cc1Cl)c1cc(Cl)ccc1O
Oc1cc(O)c2c(c1)OC(c1cc(O)c(O)c(O)c1)C(O)C2 (stereo not drawn)
O=C(c1cnccn1)N1CCC2(CCCN(Cc3nccs3)C2)CC1
Cc1cnc(-n2ncc(C(=O)NCCN3CCOCC3)c2C2CC2)nc1-c1cccs1
Cc1cccc(CNc2ccnc(-c3ccccc3Cl)n2)c1
CC(=O)N1CCC2(CC1)CN(c1cccc(-c3ccccc3)c1)C2
CCCOC(=O)c1cc(O)c(O)c(O)c1
O=c1c(-c2ccc(O)cc2)coc2cc(O)cc(O)c12
O=C1CCC(=O)N1CO
c1csc(CNc2ncncc2-c2ccoc2)c1

Activity change, negative = inhibition, inactive:
Nc1nc2c(nc(Br)n2C2OC3COP(=O)(O)O[C@@H]3C2O)c(=O)[nH]1 (stereo partly drawn) 0% [at 75.8 µM]
